Compound activity: PubChem BioAssay, several laboratories
Sampled rows, rich in hits. Any-hit rate of the full collection: about 1.8%.
CendR NRP1 mod = NRP-1/CendR interaction modulation. 360,000 compounds, 0.85% hits. FAM-RPARPAR peptide binding to NRP-1, fluorescence polarization. O14786. inhibition, % at 25 µM;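 active = inhibition or corrected inhibition above about 18%, plus a signal ratio from 0.5 to 1.5, limit read from the data, passing the limit was not always enough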
INS-1E GSIS act = primary screen for activators of insulin secretion dependent on glucose, INS-1E cells, GLuc reporter luminescence | activation, % at 16.6 µM | 370,000 compounds, 0.61% hits | INS-1E GLuc reporter insulin secretion, 2-3 h;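 active = lowest replicate activation of at least 40%, so every replicate reaches that level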
iPSC survival up = hiPSC single-cell survival enhancement. 360,000 compounds, 0.044% hits. AID 602274. ATPlite luminescence; 100% = ROCK inhibitor wells, 0% = DMSO. survival enhancement, % at 20 µM; in the data active = survival enhancement above about 18%;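 note: cells exposed to compounds for 16 hours before the ATP read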
ARNT TACC3 PPI = ARNT/TACC3 interaction disruption. AlphaScreen His-ARNT PAS-B/GST-TACC3 binding, luminescence; TACC3 fragment carries E629A point mutation. inhibition, % at 9.99 µM. 390,000 compounds, 0.66% hits. AID 623870;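 active = mean inhibition of replicates at least 50% and at least half of replicates each reaching 50%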
ABCB6 inh MLPCN = inhibitors of human ABC transporter ABCB6; Q9NP58; K562-ABCB6 porphyrin accumulation, flow cytometry, 1 h; stronger effect = lower value; fluorescence ratio to DMSO, % at 10 µM; 360,000 compounds, 0.19% hits;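 active = fluorescence ratio to DMSO below 75%, the collection mean minus 3 SD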;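 note: signal is porphyrin accumulated inside mitochondria; lower ratio means ABCB6 inhibition with less porphyrin fluorescence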
Target sequence (Q9NP58 whole entry, looked up): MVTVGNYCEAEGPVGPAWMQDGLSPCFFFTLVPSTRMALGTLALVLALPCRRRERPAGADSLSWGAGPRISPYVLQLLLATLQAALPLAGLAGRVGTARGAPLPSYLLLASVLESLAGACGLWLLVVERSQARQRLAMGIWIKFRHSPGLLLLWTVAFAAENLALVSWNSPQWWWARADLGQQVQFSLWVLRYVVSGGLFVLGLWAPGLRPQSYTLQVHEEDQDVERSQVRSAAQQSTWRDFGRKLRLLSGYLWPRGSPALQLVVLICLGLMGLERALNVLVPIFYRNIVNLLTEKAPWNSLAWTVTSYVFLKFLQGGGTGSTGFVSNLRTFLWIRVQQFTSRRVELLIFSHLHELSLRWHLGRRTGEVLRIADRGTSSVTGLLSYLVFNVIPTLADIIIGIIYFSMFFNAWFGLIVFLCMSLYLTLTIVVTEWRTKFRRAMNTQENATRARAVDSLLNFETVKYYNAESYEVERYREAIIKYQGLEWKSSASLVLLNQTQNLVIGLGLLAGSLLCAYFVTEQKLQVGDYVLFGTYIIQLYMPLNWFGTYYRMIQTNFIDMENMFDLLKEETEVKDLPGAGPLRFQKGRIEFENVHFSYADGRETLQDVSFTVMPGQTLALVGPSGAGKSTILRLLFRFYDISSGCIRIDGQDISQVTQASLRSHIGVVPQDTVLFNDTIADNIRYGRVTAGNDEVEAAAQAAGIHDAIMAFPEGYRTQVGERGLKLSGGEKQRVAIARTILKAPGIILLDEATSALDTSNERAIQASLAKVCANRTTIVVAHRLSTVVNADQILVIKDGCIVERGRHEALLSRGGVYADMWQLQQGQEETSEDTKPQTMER
ARNT Alpha ctr-1 = AlphaScreen artifact in ARNT/TACC3 counter-screen | shares compounds with ARNT TACC3 PPI | His-ARNT PASB-GST AlphaScreen artifact counter-screen, luminescence | AC50, µM (titrated, usually from 68 µM) | 1,200 compounds, 50% hits;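 active = every separate test run was called active for a drop in luminescence, with AC50 within twice the top valid dose, actives reach about 71 µM in these data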
ARNT Alpha ctr-2 = counter-screen for ARNT-TACC3 inhibitors: AlphaScreen artifacts; shares compounds with ARNT TACC3 PPI; Dual-tagged His-ARNT PASB-GST AlphaScreen artifact counter-screen; AC50, µM; 45 compounds, 70% hits;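 active = luminescence drop, with half-maximal potency fitted within twice the sample's top valid dose, cut at about 70 µM in these data; inactive = the rest, including signal moving the wrong way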
Numbers stand for hits; - = inactive; . = no result given; + = active, no number.

SMILES | CendR NRP1 mod | INS-1E GSIS act | iPSC survival up | ARNT TACC3 PPI | ABCB6 inh MLPCN | ARNT Alpha ctr-1 | others
Cc1ccc(S(=O)(=O)N2CCC(C(=O)OCC(=O)NCCc3ccccc3)CC2)cc1C | - | - | - | . | - | .
Oc1ccc(-c2n[nH]c(=S)n2Cc2ccco2)cc1 | - | . | - | - | - | .
Oc1c(Cl)cc(CN2CCOCC2)c2cccnc12 | - | - | - | 71 | - | 7.3µM
C[C@H]1CN([C@@H](C)CO)S(=O)(=O)c2ccc(C3=CCCC3)cc2O[C@@H]1CN(C)C(=O)c1cnccn1 | . | - | . | . | . | .
CNC[C@@H]1Oc2c(NS(=O)(=O)c3cccs3)cccc2C(=O)N([C@@H](C)CO)C[C@H]1C | . | - | . | + | . | -
O=C(N/N=C/c1cc([N+](=O)[O-])ccc1O)c1ccncc1 | - | - | - | 57 | - | 12µM
O=C(Oc1c(CN2CCOCC2)cc(Cl)c2cccnc12)c1ccccc1 | - | - | - | 52 | - | -
COc1ccc2c3c(n(C)c2c1)[C@H](CO)N(CC1CC1)CC31CN(S(=O)(=O)c2cn(C)cn2)C1 | . | - | . | . | . | .
Cc1nc2ccccc2c(=O)n1/N=C/c1ccc(O)c(O)c1O | - | - | - | 52 | - | -
CSc1ccccc1NC(=O)CN(C)C(=O)COc1cccc2cccnc12 | 27.4 | . | - | 66.7 | - | 68.7µM
Cc1ccccc1CNC(=O)c1cc(-c2ccccc2)on1 | . | . | . | . | . | -
O=c1cc(CSc2ccc(Cl)cc2)nc(-c2ccccn2)[nH]1 | - | - | - | 61.5 | - | 52.6µM
Oc1cc(-c2ccncc2)cc2cccnc12 | - | - | - | 67.2 | - | 11.7µM
CN(C)c1ccc2c(c1)[C@@H]1C[C@@H](CC(=O)N3CCOCC3)O[C@@H](CO)[C@@H]1O2 | . | - | . | 70 | . | -
COc1ccccc1CNC(=O)CSc1ccc(-c2ccccn2)nn1 | - | - | - | 72.6 | - | 59.5µM
CC(C)NC(=O)Nc1ccc2c(c1)C(=O)N([C@H](C)CO)C[C@H](C)[C@@H](CN(C)Cc1ccc(-c3ccccc3)cc1)O2 | . | - | . | - | . | .
CO[C@H]1CN(C)C(=O)c2ccc(NC(=O)C3CC3)cc2OC[C@H](C)N(CC2CCCC2)C[C@@H]1C | . | - | . | . | . | .
O=Nc1ccc(O)c2ncccc12 | - | - | - | 57 | - | 69µM
CC1CCN(S(=O)(=O)c2ccc(C(=O)Nc3nnc(-c4ccco4)o3)cc2)CC1 | - | - | - | - | - | . | ARNT Alpha ctr-2=-
COC(=O)c1ccccc1NC(=O)CN1CCN(C(=O)c2ccco2)CC1 | - | . | - | . | - | .
CO[C@@H]1CN(C)C(=O)c2cc(NS(=O)(=O)c3cn(C)cn3)ccc2OC[C@H](C)N(CCC(F)(F)F)C[C@@H]1C | . | - | . | - | . | .
CC(C)(C)CCNc1nc(-c2ccccn2)nnc1-c1ccccc1 | . | . | . | . | . | 2.2µM
O=C(c1ccccn1)N1CC(=O)N2[C@H](CO)[C@H](c3ccc(C#Cc4ccccc4)cc3)[C@H]2C1 | . | - | . | . | . | .
CCN1[C@H](C(=O)NCc2cccc(OC)c2)[C@@H](CO)[C@@H]2Cn3c(ccc(C4=CCCC4)c3=O)[C@@H]21 | . | - | . | - | . | .
CCN(CC)c1ccc(C(=C2C=CC(=[N+](CC)CC)C=C2)c2ccc(N(CC)CC)cc2)cc1 | 30.2 | . | - | 50.3 | - | 0.703µM
SMILES | CendR NRP1 mod | INS-1E GSIS act | iPSC survival up | ARNT TACC3 PPI | ABCB6 inh MLPCN | ARNT Alpha ctr-1 | others
COCC#Cc1ccc2c(c1)O[C@@H](CN(C)CC1CCOCC1)[C@H](C)CN([C@H](C)CO)S2(=O)=O | . | - | . | - | . | .
O=C(C[C@H]1CC[C@H]2[C@@H](COC[C@@H](O)CN2S(=O)(=O)c2ccc(F)cc2)O1)N[C@H]1CCN(Cc2ccccc2)C1 | . | - | . | - | . | .
c1ccc(-c2nnc(-c3ccccn3)nc2NCC2CC2)cc1 | . | . | . | . | . | 1.04µM
COc1cc2oc(=O)ccc2cc1[C@H](O)[C@@H](O)C(C)(C)O | - | - | - | - | - | .
c1ccc(-c2nnc(-c3ccccn3)nc2NCCc2ccccn2)cc1 | . | . | . | . | . | 1.8µM
O=C(NCCc1ccccc1)c1ccc(=O)[nH]c1 | - | - | - | + | - | -
COc1ccc(N(C(C)=O)c2nc3ccccc3[nH]2)cc1 | - | - | - | 52.6 | - | -
C=CCSc1nnc(-c2cccc3ccccc23)o1 | - | - | - | 57.5 | - | 33.7µM
Oc1cc(Nc2ccncc2)cc2cccnc12 | - | . | - | 73.0 | - | 7.88µM
Cc1ccc(Nc2c(-c3ccccn3)nc3cccc(C)n23)cc1 | - | - | - | 55.6 | - | 19.8µM
CC(C)c1[nH]nc2c1C(c1ccc(F)cc1)NC2=O (stereo not given) | . | - | . | . | . | .
Oc1c(C(c2ccccn2)N2CCCCC2)cc(Cl)c2cccnc12 (stereo not given) | - | - | - | 68.9 | - | 8.13µM
O=C(CSc1ccc(-c2ccccn2)nn1)N1CCCc2ccccc21 | - | - | - | 59.3 | - | 29.6µM
COc1ccccc1Nc1ncnc2c1cnn2-c1cccc(C)c1 | - | . | - | - | - | .
CO[C@@H]1CN(C)C(=O)c2ccc(NS(C)(=O)=O)cc2OC[C@H](C)N(C(=O)c2ccc3c(c2)OCO3)C[C@H]1C | . | - | . | - | . | .
Cc1ccccc1NCc1ccc(O)c2ncccc12 | - | - | - | - | - | .
Cc1cc(NC(=O)c2ccc(S(=O)(=O)N(C)CC3CCCO3)cc2)no1 (stereo not given) | - | - | - | - | - | .
Cc1ccc(S(=O)(=O)Nc2ccc3c(c2)C(=O)N([C@H](C)CO)C[C@H](C)[C@H](CN(C)S(=O)(=O)c2ccc(C)cc2)OCCCC[C@H](C)O3)cc1 | . | - | . | . | . | .
Cc1nnc(-c2ccccc2)c(=O)n1/N=C/c1c(O)ccc2ccccc12 | - | . | - | 62 | - | 64µM
COc1ccc(CN2CCS(=O)(=O)CC2)cc1OC | - | - | - | - | - | .
O=S(=O)(N[C@H]1CC[C@@H](CCn2cc(-c3cccnc3)nn2)O[C@H]1CO)c1ccc(F)cc1 | . | - | . | - | . | .
CN1CCN(c2nc(-c3ccccn3)nnc2-c2ccccc2)CC1 | . | . | . | . | . | 0.55µM
Clc1ccc(SCc2cc(N3CCOCC3)nc(-c3ccccn3)n2)cc1 | - | - | - | 60.4 | - | -
CC(=O)N(C)C[C@H]1Oc2ccccc2CC(=O)N(C)C[C@@H]1C | . | - | . | . | . | .
O=S(=O)(Nc1cccc(F)c1)c1cccc2nsnc12 | - | - | - | - | - | .
Cc1ccc(S(=O)(=O)NC(=O)c2cc(C)n(CCCn3ccnc3)c2C)cc1 | - | . | - | 52.6 | - | -
C[C@H](CO)N1C[C@H](C)[C@H](CN(C)S(=O)(=O)c2cn(C)cn2)Oc2ccc(NC(=O)Nc3ccc4c(c3)OCO4)cc2C1=O | . | - | . | - | . | .
CCOC(=O)c1c(C)oc2c1c(C=NC1CCS(=O)(=O)C1)c(O)c1ccccc12 (stereo not given) | - | - | - | - | - | .
Cc1cccc(C)c1Nc1c(-c2ccccn2)nc2ccccn12 | - | - | - | 65.1 | - | 18.4µM
Cc1ccc(NC(=O)CCC(=O)N/N=C/c2cc([N+](=O)[O-])ccc2O)cc1 | - | - | - | - | - | .
